Source: PubChem (National Center for Advancing Translational Sciences (NCATS))
ELG1 genotoxic – qHTS screen for small molecules that induce genotoxicity in human embryonic kidney (HEK293T) cells expressing luciferase-tagged ELG1; HEK293T ELG1-luciferase reporter, luminescence, 16 h; Potency, µM (highest dose often 46 µM), for inactives: at the top dose activity change, positive = activation, actives largely listed as activators; hit rate 1.3% among 330,000; further: % of control where 0% means no effect; nearly all actives have a fitted effect of over 60% in size
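Luminescence read-out: rising ELG1-luciferase signal, reflecting elevated ELG1 protein under genetic stress, flags genotoxic compounds. Cells were treated for 16 hr at 37 °C before ONE-Glo detection.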
Rab9 promoter act – qHTS Assay for Rab9 Promoter Activators | Huh7 Rab9 promoter-luciferase reporter, luminescence, 24 h | Potency, µM (highest dose often 9.22 µM), without a hit: top-dose activation, negative = inhibition, hits mostly activators | hit rate 2.8% among 320,000; further: % of control where 0% means no effect; nearly all actives have a fitted effect of over 60% in size
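Huh7 cells stably carrying a Rab9 promoter-luciferase reporter, 1500 cells per well in OP-MEM I with 10% FBS, treated with compound 24 hours at 37C. Luciferase activity read by luminescence after 10 minutes with Amplite reagent.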
NPC1 prom act – qHTS Assay for NPC1 Promoter Activators. Huh7 NPC1 promoter luciferase reporter, 24 h. Potency, µM (titrated, usually from 9.22 µM), inactives show at the top dose activation, hits mostly activators. AID 485313, 2010. hit rate 2.4% among 320,000; further: % of control where 0% means no effect; nearly all actives have a fitted effect of over 60% in size
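In 1536-well qHTS, Huh7 cells harboring an NPC1 promoter–luciferase construct received compound for 24 h; activation was quantified by luminescence following luciferase reagent addition.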
SMN2 splice up – qHTS Assay for Enhancers of SMN2 Splice Variant Expression. hit rate 2.8% among 210,000. HEK293 SMN2-luciferase splicing reporter, luminescence, 30-36 h. Potency, µM (series often up to 46.1 µM), inactives show at the highest dose activity change, positive = activation, usual class: activators; further: % of control where 0% means no effect; nearly all actives have a fitted effect of over 55% in size
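HEK293 cells carry an SMN2 minigene-luciferase reporter in which exon 7 inclusion puts luciferase in frame. Cells were seeded at 2000 cells/well, attached for 10-12 hours, then exposed to compounds for 30-36 hours at 37C before ONE-Glo luminescence.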
ELG1 DNA repair – qHTS screen for small molecules that inhibit ELG1-dependent DNA repair in human embryonic kidney (HEK293T) cells expressing luciferase-tagged ELG1; HEK293T ELG1-luciferase reporter, luminescence, 16 h; DNA damage induced by 5-fluorouridine; Potency, µM (top dose mostly 46.1 µM), without a hit: top-dose activity change, negative = inhibition, most hits filed as inhibitors; hit rate 2.3% among 330,000; further: on the % scale 0 is the no-effect control and ±100 the full control effect; nearly all actives have a fitted effect of over 55% in size
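Overnight (16 hr) co-exposure of 2,000 cells/well to 5-fluorouridine and compound at 37 °C preceded detection. Luciferase was quantified via ONE-Glo luminescence; loss of signal denotes inhibition.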
FLuc counter – qHTS profiling assay for firefly luciferase inhibitor/activator using purifed enzyme and Km concentrations of substrates (counterscreen for miR-21 project) | AID 588342, 2011 | Luciferin 4-monooxygenase (Photinus pyralis), P08659 | Potency, µM (series often up to 57.5 µM), inactives show top-dose activity change, negative = inhibition, usual class: inhibitors | purified FLuc, Km substrates, luminescence inhibition | hit rate 6.9% among 360,000;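 further: plate controls were vehicle for no effect and reference inhibitor for full effect; nearly all actives have a fitted effect of over 55% in size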
Target sequence (P08659 whole entry, looked up): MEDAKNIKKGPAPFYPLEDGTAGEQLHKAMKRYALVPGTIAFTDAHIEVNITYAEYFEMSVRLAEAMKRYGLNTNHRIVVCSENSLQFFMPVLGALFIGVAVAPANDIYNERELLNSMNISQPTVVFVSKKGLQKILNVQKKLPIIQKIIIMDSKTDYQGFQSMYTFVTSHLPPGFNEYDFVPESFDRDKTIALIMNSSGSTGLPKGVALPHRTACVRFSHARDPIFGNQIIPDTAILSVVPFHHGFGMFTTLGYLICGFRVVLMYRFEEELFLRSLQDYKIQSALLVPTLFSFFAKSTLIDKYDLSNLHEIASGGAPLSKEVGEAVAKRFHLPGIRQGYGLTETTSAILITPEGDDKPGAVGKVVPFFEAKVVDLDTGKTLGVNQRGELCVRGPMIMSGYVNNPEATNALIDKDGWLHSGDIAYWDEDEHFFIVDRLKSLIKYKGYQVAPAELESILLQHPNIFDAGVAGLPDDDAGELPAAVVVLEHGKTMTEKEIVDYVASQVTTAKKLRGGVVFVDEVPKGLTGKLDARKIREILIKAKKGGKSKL
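Purified P. pyralis luciferase, 10 nM final, with Km-level 10 uM D-luciferin and 10 uM ATP in 50 mM Tris acetate pH 7.5, 10 mM Mg acetate, 0.01% Tween-20, 0.05% BSA; 6-point qHTS titration about 60 µM downward; luminescence read.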
Numbers without * were called inactive; ? = inconclusive; . = not tested or not shown; [ ] = remark or other dose. Hits are enriched below; roughly 9.3% of the tested compounds scored in any of these assays. The call rests on the fitted dose curve; in most records, active means well fitted curve in the direction sought with a large enough effect; inconclusive means small, poorly fitted or top-dose-only effect, or another doubt; inactive means no such curve, though single readings can be large; an effect the other way counts as inactive or inconclusive. Potency means the concentration at half of the fitted maximal effect.

SMILES	ELG1 genotoxic	Rab9 promoter act	NPC1 prom act	SMN2 splice up	ELG1 DNA repair	FLuc counter
Cc1ccc2[nH]c(=O)c3cc(C(=O)N4CCN(C(=O)c5ccco5)CC4)sc3c2c1	1.6%	4.0%	-1.0%	2.7%	16.4µM*	-17.2%
CC(=O)Nc1ccccc1C(=O)C(=O)Nc1ccc(Cl)cc1	?	2.51µM*	2.24µM*	22.4µM*	?	-19.0%
CC(=O)c1sc2nc(-c3ccco3)ccc2c1N	20.6µM*	?	?	.	?	3.79µM*
COc1ccc(N=Cc2cccc(C)c2O)cc1Cl	1.9%	10.2%	-3.7%	6.8%	9.3%	26.9µM*
Cc1ccc(NCCC(=O)c2cccs2)cc1Cl	20.6µM*	1.4%	8.5%	5.3%	?	?
O=c1[nH]c(SCc2ccccc2)nc2ccsc12	15.6%	8.2%	6.5%	?	?	16.9µM*
Fc1ccccc1COc1ccc(-c2nnn(Cc3ccccc3F)n2)cc1	-1.8%	0.1%	4.1%	-10.8%	8.6%	-16.5%
Cc1cccc(NC(=O)CN2C(=O)COc3ccc(S(=O)(=O)N4CCC(C)CC4)cc32)c1C	.	.	.	.	.	-5.2%
CCC(=O)Nc1ccccc1C(=O)OC(c1ccccc1)c1ccccc1	-0.9%	-3.7%	-9.3%	10.9%[1.84 µM]	19.0%	0.0%
COc1ccc(OC(=O)COc2cccc(C)c2)cc1	-2.3%	2.6%	0.9%	.	-5.9%	15.1µM*
Cc1ccc(S(=O)(=O)N2CCN(c3ccc([N+](=O)[O-])c(NCCN4CCOCC4)c3)CC2)cc1	-2.1%	1.1%	-3.7%	16.5%	?	-0.2%
CCn1nc(C)c(/C=N\NC(=O)c2ccc3c(c2)OCO3)c1C	15.4%	2.5%	5.2%	18.8%	?	23.9µM*
CCCSc1nc2sc3c(c2c(=O)n1-c1ccccc1)CCC(C)C3 (configuration not stated)	.	.	.	-1.5%	.	-2.4%
COc1cc(-c2ccc3c(=O)c4ccccc4sc3c2)cc(OC)c1OC	8.7%	.	.	.	11.0%	.
C=CCNC(N)=S	0.0%	13.6%	2.5%	-12.0%	8.8%	6.8%
CC(=C/c1ccccc1)/C=N/NC(=O)c1ccccn1	?	0.447µM*	0.447µM*	.	?	0.601µM*
Cc1cc(NC(=O)C2CC2)ncc1NC(=O)c1ccccn1	?	2.51µM*	?	?	?	?
O=C(Nc1ccccc1O)c1ccc2c(c1)C(=O)N(c1ccccc1)C2=O	1.2%	0.2%	1.0%	.	-9.7%	4.9%
CCOc1ccc(CCNC(=O)Cc2ccc(NC(=O)C3=C(C)OCCS3)cc2)cc1	7.0%	?	?	.	?	4.26µM*
Cc1cc(C(=O)NNC(=O)COc2c(C)cc(Br)cc2C)n[nH]1	1.2%	6.8%	-0.3%	.	?	3.5%
Cc1ccc(Nc2nc3ccccc3o2)cc1F	5.8µM*	1.58µM*	?	?	?	6.01µM*
O=C(CSc1ccc(-c2ccco2)nn1)NCc1ccc(F)cc1	0.7%	8.7%	-0.7%	4.8%	0.4%	-13.8%
Cc1ccc(C(=O)Nc2cccc(-c3cnc4ccccc4n3)c2)cc1	1.6%	1.3%	1.5%	-3.8%	3.9%	?
Oc1ccc(-c2csc(Nc3ncccn3)n2)c(O)c1	7.3µM*	1.12µM*	3.16µM*	11.2µM*	?	3.01µM*
Cc1cc(N)n(Cc2cccs2)n1	0.9%	-4.6%	-0.5%	.	?	-0.1%
SMILES	ELG1 genotoxic	Rab9 promoter act	NPC1 prom act	SMN2 splice up	ELG1 DNA repair	FLuc counter
COc1ccccc1C(=O)N/N=C/c1ccc(Cl)s1	7.4%	16.6%	10.1%	?	?	19µM*
CCC(C)Cn1c(/C=C/c2ccccc2)nc2ccccc21 (configuration not stated)	.	.	.	22.7%	.	6.75µM*
CCOc1ccc(C(=O)Nc2ccc(N3CCN(C)CC3)cc2)cc1	9.4%	14.5%	14.8%	.	?	12µM*
COC(=O)c1ccccc1NC(=O)Cn1c(=O)n(CCC(=O)NCc2ccc3c(c2)OCO3)c(=O)c2ccccc21	.	.	.	3.7%	.	3.0%
CC(=O)Nc1nnc(Cc2c[nH]c3ccccc23)s1	-4.7%	4.2%	-5.0%	.	?	1.8%
Cc1cc(C)c(C2=Nn3c(C)nnc3SC2C)cc1C (configuration not stated)	7.2%	-8.3%	0.6%	.	-32.8%	-0.1%
COc1cccc(NC(=O)C(C)C)c1	2.4%	-5.8%	-2.1%	.	-4.4%	-2.5%
CCC(=O)n1nc(-c2ccco2)nc1SCc1ccccc1	?	9.1%	15.2%	?	?	15.1µM*
COc1ccc(-c2cc(=O)c3ccccc3s2)cc1	2.31µM*	0.891µM*	1.41µM*	3.98µM*	?	1.07µM*
O=C(O)CCCC(=O)Nc1ccc2c(c1)oc1ccccc12	-2.2%	2.3%	0.8%	.	2.4%	15.1µM*
COc1ccc(/C=C/C(=O)c2ccc([N+](=O)[O-])o2)cc1	-48.4%	-43.1%	-34.7%	.	?	-14.6%
CCCCNC(=O)Nc1ccon1	2.3%	-8.6%	-0.5%	-26.9%	-4.6%	1.2%
O=C(NC(=S)Nc1cccc2cccnc12)c1ccccc1	6.4%	?	?	-0.3%	0.0%	7.57µM*
Oc1ccc(-c2csc(-c3c[nH]c4ccccc34)n2)c(O)c1	?	?	3.55µM*	?	?	10.7µM*
Cc1nc(SC(C)C(=O)Nc2ccccc2Cl)cc(-c2ccccc2)n1 (configuration not stated)	.	.	.	.	.	-3.0%
COc1ccccc1N1CCN(C(=O)CSc2ncccc2-c2nc3ccccc3[nH]2)CC1	4.2%	1.4%	0.4%	-35.5%	?	23.9µM*
O=C(NCc1ccc(F)cc1)c1cnc(N2CCCCC2)c2ccccc12	.	.	.	.	.	-5.7%
O=C(c1cc(=O)[nH]c2ccccc12)N1CCN(S(=O)(=O)c2ccc3ccccc3c2)CC1	-5.6%	9.3%	-2.6%	-3.9%	?	2.1%
